# The full ranking holds about 1,100 compounds; the median of “Renilla luciferase signal (cell health) relative to plate median” is about 0.97, and the highest 2% start at about 1.6. Only a selection was taken, and the highest values are over-represented in it overall.
# Tested on: HEK293T (UBE3A T485A transfected, BAR Wnt reporter)
# Assay: Renilla luciferase signal (cell health) relative to plate median (fold (linear ratio)); higher = higher Renilla signal
# Conditions: 24 h
# Method in brief: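 Using Fugene 6, HEK293T cells in white 384-well plates (4500 cells/well; DMEM, 10% FBS, 37°C, 5% CO2) were transfected with a BAR firefly luciferase Wnt reporter, TK-Renilla and an expression plasmid. After four hours, robots dosed the chemicals at 0.01–100 uM, and a Dual-Glo luciferase readout followed 24 h later. Per-plate median-centred firefly/Renilla ratios gave Wnt activity, while per-plate median-centred raw Renilla signals gave cell health. Four biological replicates were averaged.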
Compound,Renilla luciferase signal (concentration: 0.1 uM),Renilla luciferase signal (concentration: 1 uM),Renilla luciferase signal (concentration: 10 uM),Renilla luciferase signal (concentration: 100 uM),Renilla luciferase signal (concentration: 0.01 uM)
CCCCCCC(C)OC(=O)COc1nc(F)c(Cl)c(N)c1Cl (stereo not drawn) [Fluroxypyr-meptyl],1.3,1.15,1.2,2.31,1.04
CCOCCOCCO [2-(2-Ethoxyethoxy)ethanol],0.939,1.02,0.906,1.17,
Cn1cc[nH]c1=S [Methimazole],0.331,0.23,0.141,2.27,
c1ccc2c(c1)ccc1ccccc12 [Phenanthrene],0.817,0.792,0.858,0.898,
NC(=O)N(O)[C@@H]1C=C[C@H](Oc2cccc(Oc3ccc(F)cc3)c2)C1,1.08,0.968,1.14,0.801,
"CC(C)c1cccc(C(C)C)c1 [1,3-Diisopropylbenzene]",1.12,1.28,1.17,1.7,
CNCc1cc(F)ccc1Oc1ccc(Cl)c(Cl)c1,0.817,0.874,0.723,0.0625,
C=CCCCCCCCCCCCC [1-Tetradecene],1.14,1.17,0.992,1.23,
O=C(O)Cc1cc(I)c(Oc2ccc(O)c(I)c2)c(I)c1 [Tiratricol],0.92,1.07,0.852,0.382,
Fc1ccccc1[C@@H](F)CO[C@H]1CC[C@H](Nc2[nH]cnc3nncc2-3)CC1,1.06,1.09,0.996,0.148,
CCCCCCCCOC(=O)c1cc(O)c(O)c(O)c1 [Octyl gallate],0.909,0.947,0.814,0.0786,
O=C(N[C@@H](Cc1ccccc1)[C@@H](O)C(=O)N1C[C@@H](O)[C@@H](O)C1)c1cc2cc(Cl)ccc2[nH]1 [Ingliforib],0.797,0.711,0.851,0.148,
O=C1OC(c2ccc(O)cc2)(c2ccc(O)cc2)c2ccccc21 [Phenolphthalein],1.1,1.09,1.15,0.0287,
O=C([O-])c1ccc2c(c1)nc(C(=O)NC1CCN(C3CC3)CC1)n2Cc1cc(-c2ccc(Cl)s2)on1.[Na+],0.987,0.823,0.947,0.531,
OC[C@H]1O[C@@H]2O[C@H]3[C@H](O)[C@@H](O)[C@@H](O[C@H]4[C@H](O)[C@@H](O)[C@@H](O[C@H]5[C@H](O)[C@@H](O)[C@@H](O[C@H]6[C@H](O)[C@@H](O)[C@@H](O[C@H]7[C@H](O)[C@@H](O)[C@@H](O[C@H]1[C@H](O)[C@H]2O)O[C@@H]7CO)O[C@@H]6CO)O[C@@H]5CO)O[C@@H]4CO)O[C@@H]3CO [alpha-Cyclodextrin],1.12,1.05,1.05,1.77,
Cn1c(=O)c2[nH]cnc2n(C)c1=O [Theophylline],0.944,0.973,0.911,1.09,
Cc1oc(-c2ccccc2)nc1CCOc1cccc2c1ccn2CCC(=O)O,0.873,0.846,0.748,0.478,
CCCCC(CC)CO (stereo not drawn) [2-Ethyl-1-hexanol],0.758,0.775,0.504,1.25,
[Cl-].[Li+],1.03,0.97,0.953,1.14,0.945
Cc1nc(C)nc(N2C[C@@H](C)N(c3ccnc([C@@H](C)O)n3)[C@@H](C)C2)n1,0.951,1.05,1.15,1.28,

Compound,Renilla luciferase signal (concentration: 0.1 uM),Renilla luciferase signal (concentration: 1 uM),Renilla luciferase signal (concentration: 10 uM),Renilla luciferase signal (concentration: 100 uM),Renilla luciferase signal (concentration: 0.01 uM)
Nc1ccc2c(c1)C(=O)c1ccccc1C2=O [2-Aminoanthraquinone],1.16,0.898,0.829,0.621,
CC(C)(C)c1cc(O)ccc1O [tert-Butylhydroquinone],0.651,0.859,0.989,0.227,
CN(C)[C@@H]1C(O)=C(C(N)=O)C(=O)[C@@]2(O)C(O)=C3C(=O)c4c(O)cccc4[C@@](C)(O)[C@H]3[C@H](O)[C@@H]12.O.O [Oxytetracycline dihydrate],0.636,0.879,0.861,0.964,0.781
Cc1c(C)c2c(c(C)c1O)CCC(C)(COc1ccc(CC3SC(=O)NC3=O)cc1)O2 (stereo not drawn) [Troglitazone],0.923,0.982,0.892,0.0852,
[Cl-].[K+],0.999,1.06,1.02,1.88,1.13
CCSC(=O)N(CC(C)C)CC(C)C [Butylate],1.15,1.07,1.09,1.59,1.09
CCCCCCCCCCCCCCCCOS(=O)(=O)[O-].[Na+] [Sodium hexyldecyl sulfate],1.11,1.05,1.11,0.434,
COc1cc(S(=O)(=O)[O-])c(C)cc1/N=N/c1c(O)ccc2cc(S(=O)(=O)[O-])ccc12.[Na+].[Na+],0.934,0.936,0.887,0.502,
CCCCCCCCC(=O)O [Nonanoic acid],0.743,0.854,0.901,0.975,
O=c1ccc2ccccc2o1 [Coumarin],1.21,1.07,1.11,1.15,
CCc1c(C(=O)NN2CCCCC2)nn(-c2ccc(Cl)cc2Cl)c1-c1ccc(Br)cc1 [Surinabant],1.06,1.07,0.127,0.363,
CCN(CC)CCNc1ccc(CNC=O)c2sc3ccc(OC)cc3c(=O)c12,0.886,0.626,0.193,0.0173,
COC(=O)c1ccccc1O [Methyl salicylate],1.22,1.13,1.23,0.53,
CCc1ccc(O)c(C(C)(C)C)c1 [2-tert-Butyl-4-ethylphenol],1.28,1.07,1.02,1.22,
O=c1[nH]c2cc([N+](=O)[O-])c([N+](=O)[O-])cc2[nH]c1=O,1.01,1.02,1.09,1.96,1.11
CCCCCCc1ccc(O)cc1O [4-Hexylresorcinol],0.881,1.04,0.888,0.0332,
Cc1ncc([C@@H](CCCCCCc2ccc3c(n2)NCCC3)CC(=O)O)cn1,0.747,0.794,0.796,0.82,
"OCC(CO)(CBr)CBr [2,2-Bis(bromomethyl)-1,3-propanediol]",0.999,0.961,1.01,1.07,
CCN(CC)C(=O)c1cccc(C)c1,0.897,0.949,0.847,1.79,0.895

# Source: the supplement of paper PMC9254222
